TLR4-MyD88 BLA = blocks binding of human TLR4 to MyD88; HeLa CL3-4 TLR4/MyD88 BLA complementation, FRET ratio; inhibition, % at 8.4 µM; 200,000 tested, 0.18% active; in the data active = inhibition above about 25%;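 note: 0% = vehicle and 100% = reference inhibitor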
TLR9-MyD88 inh = TLR9-MyD88 interaction inhibition; CHO BLA complementation TLR9-MyD88, CCF4 FRET ratio; inhibition, % at 4.98 µM; 340,000 tested, 0.21% active;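 active = inhibition above the mean over all tested compounds plus 3 SD, cut at about 21% in these data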;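 note: 0% = DMSO only wells and 100% = clavulanate BLA inhibitor control wells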
NOD2 RIPK2 PPI = blocks binding of human NOD2 to RIPK2 | CHO BLA complementation NOD2-RIPK2, CCF4 ratio | O43353 | 360,000 tested, 0.38% active | inhibition, % at 4.98 µM; in the data active = inhibition above about 21%;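 note: 0% = vehicle only and 100% = reference blocker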
ABHD5-PLIN5 inh = ABHD5-PLIN5 protein interaction inhibition. Q00G26+Q8WTS1. Split G. princeps luciferase complementation, luminescence, 4 h. inhibition, % at 4 µM. 360,000 tested, 0.78% active. AID 602281;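 active = inhibition above the mean inhibition across every tested compound plus 3 SD, cut at about 22% in these data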;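 note: 0% = DMSO only wells and the 100% control is not disclosed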
Target sequence (Q00G26 whole entry, looked up): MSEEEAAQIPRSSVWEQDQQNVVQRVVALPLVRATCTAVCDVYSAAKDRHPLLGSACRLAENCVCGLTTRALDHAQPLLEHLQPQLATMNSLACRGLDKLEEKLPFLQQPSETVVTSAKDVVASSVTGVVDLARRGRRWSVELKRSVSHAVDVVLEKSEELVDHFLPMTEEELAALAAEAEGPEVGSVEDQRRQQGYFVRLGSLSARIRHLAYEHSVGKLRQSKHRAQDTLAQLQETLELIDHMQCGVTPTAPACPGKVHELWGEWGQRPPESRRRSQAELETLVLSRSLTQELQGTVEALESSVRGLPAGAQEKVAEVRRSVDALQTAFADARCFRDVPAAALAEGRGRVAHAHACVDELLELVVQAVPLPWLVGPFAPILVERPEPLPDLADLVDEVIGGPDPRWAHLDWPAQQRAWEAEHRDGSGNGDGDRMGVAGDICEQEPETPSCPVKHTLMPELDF
Target sequence (Q8WTS1 whole entry, looked up): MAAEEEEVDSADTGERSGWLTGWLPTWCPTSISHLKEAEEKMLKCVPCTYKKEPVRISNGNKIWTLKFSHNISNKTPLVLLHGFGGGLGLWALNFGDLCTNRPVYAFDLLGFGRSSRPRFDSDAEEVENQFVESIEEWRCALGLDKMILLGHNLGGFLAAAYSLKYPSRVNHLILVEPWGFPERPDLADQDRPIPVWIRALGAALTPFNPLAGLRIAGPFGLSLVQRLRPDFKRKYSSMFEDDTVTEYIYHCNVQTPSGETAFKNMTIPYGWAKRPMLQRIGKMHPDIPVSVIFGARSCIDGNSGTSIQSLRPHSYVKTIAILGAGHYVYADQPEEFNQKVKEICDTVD
NTR1 ag = NTR1 (human) agonism. P30989. NTR1-U2OS beta-arrestin-GFP spot imaging, agonist mode. activation, % at 20 µM. 330,000 tested, 0.17% active;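 active = activation at or above 40% of the spot to cytoplasm intensity ratio, with at least 20 cells analyzed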;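 note: 0% = DMSO without peptide and 100% = 100 nM NTR1 peptide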
Beta2AR agonist = activates human beta-2 adrenergic receptor causing internalization. P07550. Am2.2-beta2AR cells, FAP receptor internalization, flow cytometry. response, % (concentration not given with the values). 340,000 tested, 0.43% active. AID 504454;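 active = response above a set limit, near 3 SD of response in nonfluorescent compounds, cut at about 42% in these data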
ABHD5 PLIN5 conf = ABHD5-PLIN5 interaction inhibition, confirmed. 2,200 tested, 67% active. biochemical ABHD5-PLIN5 interaction, luminescence. shares compounds with ABHD5-PLIN5 inh. inhibition, % at 4 µM; in the data active = inhibition above about 23%;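 note: 0% = DMSO vehicle wells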
HNF4 split-luc = counter-screen for ABHD5-PLIN5 inhibitors: HNF4 split-luciferase | shares compounds with ABHD5-PLIN5 inh | HNF4 dimerization, luminescence, biochemical | inhibition, % at 4 µM | 2,200 tested, 77% active;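 active = mean inhibition across replicate wells exceeding the computed hit threshold, cut at about 13% in these data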;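 note: light from luciferase halves that rejoin when HNF4 fusion proteins dimerize; 0% = DMSO only wells and the 100% control is not given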
The depositor's hits bear a star; / = not tested or not shown. The list is not random: actives were taken first. Their share in the collection is about 1.5%.

SMILES | TLR4-MyD88 BLA | TLR9-MyD88 inh | NOD2 RIPK2 PPI | ABHD5-PLIN5 inh | NTR1 ag | Beta2AR agonist | ABHD5 PLIN5 conf | HNF4 split-luc
CC(=O)c1cccc(NC(=O)C2Cc3c(-c4ccccc4Oc4ccccc4)ccnc3O2)c1 (centres undefined) | / | / | -7.9 | 6.1 | / | / | / | /
COc1cc2c(cc1OC)/C(=C/C(=O)OCc1ccccc1)OC2 | / | / | -5.9 | -1.4 | / | / | / | /
CCOc1ccc(C(C)=O)cc1N1C(=O)C2C3C=CC(O3)C2C1=O (centres undefined) | 8.2 | 5.8 | 4.6 | 30.0* | 0.3 | 8.0 | 16.8 | 80.1*
N#CCSc1nnc(-c2c[nH]c3ccccc23)o1 | / | 5.5 | -1.2 | -2.2 | -1.4 | 6.4 | / | /
CCOC(=O)C1(C(=O)OCC)COC(=O)C1CN1Cc2cc3ccccc3nc2C1 (centres undefined) | / | -0.9 | -9.1 | 46.3* | / | / | 29.2* | 88.6*
O=c1c(Cl)c(O)ccn1C1OC(CO)C(O)C1O (centres undefined) | / | -8.7 | -6.7 | 2.8 | / | -13.2 | / | /
COc1ccc(C(=O)N2CCC(C)(C(=O)NS(=O)(=O)C3CC3)C2)cc1 (centres undefined) | / | / | 4.7 | 0.2 | / | / | / | /
Cc1ccc(-c2cc(C(=O)Nc3ccccc3C(N)=O)c3ccccc3n2)o1 | / | / | 1.2 | 43.3* | 7.2 | 14.8 | 27.9* | 27.8*
CSc1ccc(/C=C/C(=O)c2ccc(NC(C)=O)cc2)cc1 | 9.5 | 5.1 | 0.7 | 25.4* | 2.2 | 1.4 | 51.6* | 40.7*
CC(C(c1ccc2c(c1)OCO2)c1c(N)n(C)c(=O)n(C)c1=O)[N+](=O)[O-] (centres undefined) | / | -6.1 | -7.8 | 33.0* | 1.4 | -3.8 | 6.0 | 11.8
CCOC(=O)C1CCCN(C(=O)c2cccc(OC(F)(F)F)c2)CC1 (centres undefined) | / | / | -9.4 | -4.2 | / | / | / | /
O=C(Nc1ccccc1)Nc1nc(-c2ccccc2)cs1 | / | -0.9 | 1.5 | -5.8 | 2.7 | -2.1 | / | /
CC(=O)N(c1ccc2oc(=O)sc2c1)S(=O)(=O)c1cccc2cccnc12 | / | 0.4 | -0.8 | 24.8* | -0.9 | 3.5 | -39.1 | -7.6
C#CCOCCOCCOCCNc1nc(N2CCN(C(=O)CCCCCCCCCCNC(=O)[C@H](CCCCN)n3cc(CCO)nn3)CC2)nc(N2CCN(C(=O)CCCCCCCCCCNC(=O)[C@H](CCCCN)n3cc(C[C@@H](C)CC)nn3)CC2)n1 | / | / | / | / | 9.0 | / | / | /
CC1(C(=O)NS(=O)(=O)c2ccc(F)cc2F)CCN1C(=O)C/C=C/c1ccccc1 (centres undefined) | / | / | 13.9 | 11.4 | / | / | / | /
Cc1ccc(SCC2=NN(c3nc(C)cc(C)n3)C(=O)C2)cc1 | -5.1 | 3.1 | -4.4 | 2.3 | 2.0 | 0.0 | / | /
COc1ccc(/C=C/C(=O)c2ccccc2O)cc1 | -2.5 | 3.0 | -6.8 | 18.8 | 9.9 | 10.0 | / | /
CC(=O)OCC1=C(C(=O)O)N2C(=O)C(NC(=O)c3ccc(F)cc3)C2SC1 (centres undefined) | -2.3 | -20.3 | -2.0 | 29.8* | 0.9 | -0.3 | 4.1 | 28.1*
O=C(NC1CCCCC1)C(c1ccc(-c2ccccc2)cc1)n1c(=O)c(-c2ccco2)nc2ccccc21 (centres undefined) | / | / | -19.6 | 79.0* | / | / | 70.9* | 2.4
O=C(C[C@H]1C[C@H](C(=O)N2CCOCC2)[C@@]2(CCC3CCCC3)c3[nH]c4cc(-c5ccco5)ccc4c3CCN2C1=O)NCCN1CCOCC1 | / | -14.6 | 7.2 | 16.7 | 2.7 | 13.1 | / | /
CC1CN(c2ccc([N+](=O)[O-])c(NCCOc3ccccc3)c2)CCN1 (centres undefined) | -4.6 | 1.8 | 4.9 | 28.7* | -2.0 | 15.3 | 16.0 | 0.5
CN(c1ccccc1)c1nc(N)c([N+](=O)[O-])c(Nc2ccc(F)cc2)n1 | / | -12.9 | -11.1 | -2.7 | 12.8 | 9.4 | / | /
CC1Cc2ccccc2N1C(=O)CNCCCN(C)C (centres undefined) | -7.5 | -2.1 | 2.2 | -2.4 | -0.3 | 1.6 | / | /
CCOc1ccc(C(=O)CC(Sc2ccc(C)cc2)C(=O)O)cc1 (centres undefined) | -10.7 | -11.0 | 1.6 | 59.6* | 1.8 | 5.9 | 17.2 | 68.8*
COc1ccccc1CNc1nc(NCc2ccc3occc3c2)c2sccc2n1 | / | / | 2.4 | 23.9* | / | / | 7.7 | 15.7*
O=C(O)CCS(=O)(=O)c1nc(-c2cccs2)cc(C(F)(F)F)n1 | 2.9 | -2.4 | -8.4 | 27.6* | 3.8 | -7.7 | 58.7* | 66.2*

Compound activity as filed in PubChem.
